Test results published in PubChem BioAssay.
For part of these data: Measured potencies and affinities stand elsewhere. Activity calls are given as the source filed them.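 The calls were made as follows, unless noted: active = primary screen activator hit with a dose response curve and TRPC4 channel activation at any tested dose; inactive = no activation, no dose response, or not a primary hit.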

How the values were obtained:
[1] = test system: TRPC4 beta (transient receptor potential cation channel C4), mouse; test: TRPC4 cation channel opening, retest – cell-based, Fluo4 calcium, HEK293 TRPC4beta/mu-opioid, duplicates, 10 µM, confirmation (AID 2426;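 active = fluorescence ratio normalized to control raised more than 50% in primary screen plus both repeat runs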); details: Fluo4 calcium fluorescence, at 10 µM; stronger effect = higher value
[2] = test system: transient receptor potential cation channel C4 beta (TRPC4), mouse; test: TRPC4 cation channel opening, second retest – cell-based, second round, Fluo4, HEK293 TRPC4beta/mu-opioid, 1 µM, confirmation (AID 2461;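 active = primary screen active and over 50% activation in each of two duplicate runs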); details: Fluo4 calcium fluorescence, at 1 µM; stronger effect = higher value
[3] = test system: TRPC4 (transient receptor potential cation channel C4 beta), mouse; test: potentiation of DAMGO EC20 TRPC4 response – cell-based, second round, Fluo-4, HEK293 TRPC4beta/mu-opioid, 1 µM, confirmation (AID 2554;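 active = primary screen hit whose fluorescence ratio, in both repeats, exceeds the weak agonist control mean by 3 SD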); details: DAMGO EC20, Fluo-4 calcium flux, at 1 µM; stronger effect = higher value
[4] = test system: TRPC4 beta (transient receptor potential cation channel C4), mouse; test: potentiation of DAMGO EC20 TRPC4 response – cell-based, Fluo-4, HEK293 TRPC4beta/mu-opioid, confirmation (AID 2555;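 active = primary screen hit whose calcium fluorescence ratio, in both repeats, exceeds the weak agonist control mean by 3 SD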); details: DAMGO EC20, Fluo-4 calcium flux, at 10 µM; stronger effect = higher value
[5] = molecular target: Short transient receptor potential channel 4 (Mus musculus) (UniProt Q9QUQ5); test: blockers of DAMGO-evoked TRPC4 calcium flux – cell-based, Fluo4, HEK293 TRPC4beta/mu-opioid, confirmation (AID 2636;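 active = calcium signal cut by more than 3 SD below the full-agonist control yet still positive, in both repeats and the earlier primary screen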); details: at 10 µM; stronger effect = higher value
[6] = molecular target: Short transient receptor potential channel 4 (Mus musculus) (UniProt Q9QUQ5); test: blockers of DAMGO-evoked TRPC4 calcium flux – cell-based, second round, Fluo4, HEK293 TRPC4beta/mu-opioid, 1 µM, confirmation (AID 2637;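 active = calcium signal ratio cut to more than 3 SD under the fully stimulated control mean yet still positive, in both repeats and the primary screen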;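 as to inhibition: percent of integrated ratio relative to wells lacking test compound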); details: at 1 µM; stronger effect = higher value
[7] = molecular target: Short transient receptor potential channel 4 (Mus musculus) (UniProt Q9QUQ5); test: calcium entry via TRPC4 opening agents – cell-based, HEK293 TRPC4/mu-opioid, Fluo-4 calcium, dose response (AID 434937)
[8] = molecular target: Short transient receptor potential channel 4 (Mus musculus) (UniProt Q9QUQ5); test: potentiation of DAMGO-evoked TRPC4 calcium signal – cell-based, HEK293 TRPC4/mu-opioid, Fluo-4 calcium, EC20 DAMGO, dose response (AID 434941;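 active = earlier screen potentiator hit that boosts the TRPC4 ion channel at some dose, with a dose response; inactive = no potentiation, no dose response, or not a prior hit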;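 also: calcium entry triggered by an EC20 dose of DAMGO at the co-expressed mu-opioid receptor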)
[9] = molecular target: Short transient receptor potential channel 6 (Mus musculus) (UniProt Q61143); test: TRPC6 blockade by TRPC4 inhibitor hits – cell-based, HEK293, membrane potential dye, duplicate, selectivity assay for TRPC4 inhibitor project, confirmation (AID 434948;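 active = active in primary screen and both duplicates, each dropping signal beyond three positive-control SD with fluorescence still positive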); details: HEK293 TRPC6, membrane potential dye fluorescence, at 10 µM, stimulated with maximal-effect acetylcholine; stronger effect = higher value
[10] = molecular target: Short transient receptor potential channel 6 (Mus musculus) (UniProt Q61143); test: TRPC6 opening by TRPC4 activator hits – cell-based, HEK293, membrane potential dye, duplicate, selectivity assay for TRPC4 activator project, confirmation (AID 434950;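 active = membrane potential signal rise above negative control mean plus 3 SD in both duplicates, also active in the earlier TRPC4 screen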); details: HEK293 TRPC6, membrane potential fluorescence, at 10 µM; activation: stronger effect = higher value; outcome: activation
[11] = molecular target: Short transient receptor potential channel 6 (Mus musculus) (UniProt Q61143); test: positive modulators of mouse TRPC6 channel – HEK293 cells, membrane potential dye, duplicate, selectivity assay for TRPC4 potentiator project, confirmation (AID 434952;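 active = compound raising the membrane signal above positive-control mean plus 3 SD in both repeats, and a primary screen hit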); details: HEK293 TRPC6, membrane potential dye fluorescence, at 10 µM, maximal acetylcholine added after compound; stronger effect = higher value
[12] = molecular target: Short transient receptor potential channel 4 (Mus musculus) (UniProt Q9QUQ5); test: calcium flux activators in TRPC4/5HT1a cells, counter-screen for TRPC4 activator project, cell-based, second counter screen, HEK293 TRPC4/5HT1a, Fluo-4 (AID 434977;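 active = calcium signal rise above buffer-control mean plus 5 SD in both duplicates, and also a hit in the primary screen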); details: Fluo-4 calcium flux, at 10 µM; stronger effect = higher value
[13] = serotonin-gated TRPC4 signal block – cell-based, second counter screen, HEK293 TRPC4/5HT1a, Fluo-4, counter-screen for TRPC4 inhibitor project, confirmation (AID 434978;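 active = primary screen active whose calcium signal fell more than 3 SD beyond the full-serotonin control mean in both duplicate plates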;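 as to outcome: serotonin given first at submaximal then at maximal dose after compound preincubation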); details: Fluo-4 calcium flux, at 10 µM, serotonin added to trigger calcium flux; stronger effect = higher value
[14] = test system: TRPC4 (mouse), co-expressed with 5HT1a in HEK293; test: enhancement of serotonin-evoked TRPC4 response – cell-based, second counter screen, HEK293 TRPC4/5HT1a, Fluo-4, counter-screen for TRPC4 potentiator project, confirmation (AID 434979;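 active = signal rise over 3 SD above mean of control wells given weak agonist, in both repeats and first screen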); details: Fluo-4 calcium flux, at 10 µM, serotonin added at its EC20 dose; stronger effect = higher value
[15] = nonspecific calcium rise without TRPC4 – cell-based, HEK293 mu-opioid receptor line, counter-screen for TRPC4 activator project, confirmation (AID 449723;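 active = hit in primary screen, with calcium signal over 5 SD above buffer well mean in both duplicates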;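 also: counter screen cells carry the mu-opioid receptor alone and lack TRPC4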); details: HEK293 mu-opioid cells, Fluo-4 calcium fluorescence, at 10 µM; stronger effect = higher value
[16] = nonspecific potentiation of DAMGO calcium response – cell-based, HEK293 mu-opioid receptor line, counter-screen for TRPC4 allosteric potentiator project, confirmation (AID 449724;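 active = calcium signal rise more than 3 SD above the low-dose agonist control mean, in both duplicate plates and the primary screen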); details: HEK293 mu-opioid receptor cells, Fluo-4 calcium flux, at 10 µM, compound added before EC20 DAMGO stimulus; stronger effect = higher value

Measured: inhibition

Short transient receptor potential channel 6 (Mus musculus), sequence (Q61143 whole entry, looked up): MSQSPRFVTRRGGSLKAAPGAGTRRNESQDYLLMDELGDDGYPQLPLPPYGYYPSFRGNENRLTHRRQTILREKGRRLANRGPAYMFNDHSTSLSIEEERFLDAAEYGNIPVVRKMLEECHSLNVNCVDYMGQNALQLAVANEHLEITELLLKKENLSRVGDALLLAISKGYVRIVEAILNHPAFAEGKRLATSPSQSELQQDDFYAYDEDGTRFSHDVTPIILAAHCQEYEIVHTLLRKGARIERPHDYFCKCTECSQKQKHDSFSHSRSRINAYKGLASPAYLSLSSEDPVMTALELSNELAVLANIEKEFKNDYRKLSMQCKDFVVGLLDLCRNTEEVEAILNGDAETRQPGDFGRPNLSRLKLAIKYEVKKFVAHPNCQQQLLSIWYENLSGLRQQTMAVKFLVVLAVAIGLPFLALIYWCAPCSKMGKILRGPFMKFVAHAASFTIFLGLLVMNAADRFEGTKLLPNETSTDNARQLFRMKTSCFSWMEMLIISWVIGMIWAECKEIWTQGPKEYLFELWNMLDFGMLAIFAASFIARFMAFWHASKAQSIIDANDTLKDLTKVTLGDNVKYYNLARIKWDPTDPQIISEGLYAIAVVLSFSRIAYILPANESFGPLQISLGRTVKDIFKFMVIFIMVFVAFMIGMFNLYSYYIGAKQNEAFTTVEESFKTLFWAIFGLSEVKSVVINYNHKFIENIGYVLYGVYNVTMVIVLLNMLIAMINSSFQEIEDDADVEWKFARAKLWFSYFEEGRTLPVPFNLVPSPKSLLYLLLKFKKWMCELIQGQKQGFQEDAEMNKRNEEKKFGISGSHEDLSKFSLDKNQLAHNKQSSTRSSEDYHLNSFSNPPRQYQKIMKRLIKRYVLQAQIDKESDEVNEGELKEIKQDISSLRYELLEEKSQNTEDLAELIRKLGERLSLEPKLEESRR
Short transient receptor potential channel 4 (Mus musculus), sequence (Q9QUQ5 whole entry, looked up): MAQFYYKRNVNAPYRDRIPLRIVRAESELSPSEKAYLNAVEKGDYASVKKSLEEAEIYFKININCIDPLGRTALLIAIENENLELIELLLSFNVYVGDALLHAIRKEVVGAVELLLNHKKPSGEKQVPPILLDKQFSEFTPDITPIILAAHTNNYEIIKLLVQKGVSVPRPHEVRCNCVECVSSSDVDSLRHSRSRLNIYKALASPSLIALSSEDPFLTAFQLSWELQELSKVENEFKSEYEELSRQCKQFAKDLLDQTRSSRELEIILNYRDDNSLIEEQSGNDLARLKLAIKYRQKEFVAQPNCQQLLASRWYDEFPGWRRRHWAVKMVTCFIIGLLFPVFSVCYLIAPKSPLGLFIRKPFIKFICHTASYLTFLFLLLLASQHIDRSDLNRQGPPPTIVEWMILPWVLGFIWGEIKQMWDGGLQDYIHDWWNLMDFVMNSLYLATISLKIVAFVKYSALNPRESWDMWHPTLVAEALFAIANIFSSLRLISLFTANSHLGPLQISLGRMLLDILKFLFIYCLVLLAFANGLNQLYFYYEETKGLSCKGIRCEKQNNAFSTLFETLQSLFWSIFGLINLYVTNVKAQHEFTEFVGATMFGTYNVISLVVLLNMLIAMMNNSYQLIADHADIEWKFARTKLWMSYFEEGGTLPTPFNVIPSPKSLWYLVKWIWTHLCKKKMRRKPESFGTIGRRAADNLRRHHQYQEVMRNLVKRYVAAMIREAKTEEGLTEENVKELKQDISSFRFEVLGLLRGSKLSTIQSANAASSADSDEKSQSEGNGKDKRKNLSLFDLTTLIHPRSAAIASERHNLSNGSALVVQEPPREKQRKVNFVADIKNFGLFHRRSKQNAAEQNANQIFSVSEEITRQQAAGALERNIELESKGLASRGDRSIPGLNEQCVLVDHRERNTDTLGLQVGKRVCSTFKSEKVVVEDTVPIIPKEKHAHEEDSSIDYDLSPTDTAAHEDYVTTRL

Cc1ccccc1N1CC(O)(c2cccs2)[N+]2=C1CCCC2 (stereo not given)
inactive: all assays above

Cc1ccc(-c2[nH]c3ccccc3c2SCCN)cc1
active: [9] 34.5%
inactive: all other assays above

Cc1nc2ccccc2n1CCOc1ccc(F)cc1
active: [5] 95% | [6] 79% | [13] 7.92%
inactive: all other assays above

Oc1c(CN2CCCCC2)cc(Br)c2cccnc12
active: [5] 93% | [13] 4.44%
inactive: all other assays above

O=C(CN1CCCCC1)N1c2ccccc2Oc2ccccc21
active: [5] 95% | [13] 9.39%
inactive: all other assays above

COc1ccc(/C=C2/SC(=S)N(CCCC(=O)Nc3ccccc3C(=O)O)C2=O)cc1
active: [5] 81% | [6] 48% | [13] 36.7%
inactive: all other assays above

O=C(Cn1c(NCCCO)nc2ccccc21)c1ccc(Br)cc1
active: [5] 88% | [6] 52% | [13] 28.7%
inactive: all other assays above

NS(=O)(=O)c1ccc(CCNCc2ccccc2OCc2ccc(F)cc2)cc1
active: [5] 91% | [6] 55% | [13] 24.6%
inactive: all other assays above

COc1ccc(C2=NN(C(=O)c3ccccc3)C(c3ccc(OC)c(OC)c3)C2)c(O)c1 (stereo not given)
active: [5] 66%
inactive: all other assays above

Brc1cc2c(cc1COc1ccc(-c3nn[nH]n3)cc1)OCO2
active: [5] 89% | [13] 35.1%
inactive: all other assays above

Cc1nn(-c2cccc(Cl)c2)c2nc(C(F)(F)F)[nH]c(=O)c12
active: [5] 95% | [6] 56% | [13] 34.8%
inactive: all other assays above

CCn1cc(CN2CCCC(CO)(Cc3cccc(Cl)c3)C2)cn1 (stereo not given)
active: [5] 94% | [13] 38.8%
inactive: all other assays above

CCOC(=O)C1(Cc2ccccc2)CCN(CC2CC=CCC2)CC1 (stereo not given)
active: [5] 93%
inactive: all other assays above

CCN(CC)c1ncnc2scc(C3COc4ccccc4O3)c12 (stereo not given)
active: [5] 86% | [13] 33%
inactive: all other assays above

FC(F)Oc1ccccc1NC(=S)Nc1cccc(Cl)c1Cl
active: [5] 77% | [6] 45%
inactive: all other assays above
